Bioassay records as filed in PubChem.
CYP2C9 act: CYP2C9 (human) activation. P11712. recombinant CYP2C9, luciferin-H conversion, luminescence; active compounds read high; factor 1 = untreated enzyme, 0 = blocked. activation factor at 5 µM. hit rate 1.4% among 96,000. AID 1024;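 active = activation factor of 2 or more for CYP2C9 at a 5 µM dose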;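 also: 0 = sulfaphenazole-blocked wells and 1 = vehicle-only wells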
Target sequence (P11712 whole entry, looked up): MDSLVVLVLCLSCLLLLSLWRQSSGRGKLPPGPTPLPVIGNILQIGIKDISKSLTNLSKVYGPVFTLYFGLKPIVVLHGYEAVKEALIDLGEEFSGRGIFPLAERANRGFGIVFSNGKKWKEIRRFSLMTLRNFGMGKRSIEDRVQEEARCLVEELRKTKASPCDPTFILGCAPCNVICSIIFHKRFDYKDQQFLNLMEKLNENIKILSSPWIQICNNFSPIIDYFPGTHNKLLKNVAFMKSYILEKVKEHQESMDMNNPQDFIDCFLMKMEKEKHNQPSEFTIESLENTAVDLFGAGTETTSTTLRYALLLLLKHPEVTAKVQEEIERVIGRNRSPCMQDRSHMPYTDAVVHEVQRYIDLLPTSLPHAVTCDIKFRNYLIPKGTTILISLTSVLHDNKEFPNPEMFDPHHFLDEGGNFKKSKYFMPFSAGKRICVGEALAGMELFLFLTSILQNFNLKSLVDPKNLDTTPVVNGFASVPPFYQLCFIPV
CYP2C19 inhib: human CYP2C19 inhibition. CYP2C19 Supersomes, luciferin-H EGE luminescence, 30 min. inhibition, % at 5 µM. hit rate 21% among 96,000. AID 778;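 active = CYP2C19 inhibition above a set limit at 5 µM in the primary screen, cut at about 50% in these data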;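 also: plate controls were negative control wells for no effect and 2.5 mM tranylcypromine positive control for full effect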
Mac1 fbg enh: increases human CD11b/CD18 adhesion to fibrinogen; activation, % at 10 µM; AID 1499; K562 CD11b/CD18 adhesion to fibrinogen, ATPlite luminescence; hit rate 0.07% among 93,000; P05107+P11215;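 active = 10 µM primary screen giving 50% or more activity, confirmed by 40% or more on retest at that dose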
CD11b adhes inh: CD11b/CD18-fibrinogen binding inhibition; P05107+P11215; K562 CD11b/CD18 adhesion to fibrinogen, ATPlite luminescence; Mn2+ added to activate the integrin; inhibition, % at 10 µM; hit rate 0.54% among 93,000; AID 1497;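 active = primary inhibition of 50% or more at 10 µM, then 40% or more on retest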
CYP2C19 activ: increases human CYP2C19 enzyme activity; recombinant CYP2C19, luciferin-H EGE luminescence; active compounds read high; 0 = fully inhibited enzyme, 1 = untreated enzyme; 96,000 tested, under 10 active; activation factor at 5 µM;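 active = activation factor of at least 2 at 5 µM in the primary screen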;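 also: 0 = wells with 2.5 mM tranylcypromine and 1 = vehicle-only wells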
CYP2C9 inh: blocks human cytochrome P450 2C9. P11712. CYP2C9 Supersomes, luciferin-H conversion, luminescence. inhibition, % at 5 µM. hit rate 20% among 96,000. AID 777;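 active = blocking of liver enzyme CYP2C9 beyond about 50% at 5 µM, limit read from the data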
An asterisk follows results filed as active; nt = not tested or not shown. Sampled rows, rich in hits. Any-hit rate of the full collection: about 28%.

SMILES	CYP2C9 act	CYP2C19 inhib	Mac1 fbg enh	CD11b adhes inh	CYP2C19 activ	CYP2C9 inh
COc1ccccc1-c1noc(CCC(=O)Nc2cccc(C)c2)n1	0.6	74*	-1	-14	0.3	42
COCc1nc(-c2cc(OC)c(OC)c(OC)c2)no1	0.5	48	-1	4	0.5	51*
COc1ccc(-c2onc(C)c2-c2ccc(C(=O)OC(C)C)o2)c(O)c1	0	98*	-1	-2	0	98*
Fc1ccc(N2CCN(Cc3nnc(-c4ccccc4)o3)CC2)cc1	nt	nt	1	-13	nt	nt
CN1CCN(c2ccccc2NC(=O)c2cc(Br)ccc2Cl)CC1	0.9	15	4	-21	0.9	10
Cn1nccc1C(=O)c1ccc(Cl)cc1	0.8	58*	0	-18	0.4	23
CCN1C=C(Cc2ccc(F)cc2)C2=C(C1)C(c1ccc(F)cc1)C(C#N)=C(N)O2 (configuration not stated)	0.9	46	-5	7	0.5	12
COc1ccc(N2C(=O)C3CCCN3C2c2ccccc2Cl)cc1 (configuration not stated)	0.6	34	0	7	0.7	38
COc1cc(/C=C(/C#N)c2nc3ccccc3[nH]2)ccc1Oc1ncccc1[N+](=O)[O-]	0.3	62*	nt	nt	0.4	66*
CC(=O)c1cccc(NC(=O)c2cccc(S(=O)(=O)N(C)C)c2)c1	1	0	1	4	1	-2
COc1ccc(S(=O)(=O)N2CCCC(C(=O)Nc3cccc(C(C)=O)c3)C2)cc1 (configuration not stated)	0.7	41	-5	-10	0.6	31
Cc1nnc(SCC(=O)N2CCC(c3noc4ccc(F)cc34)CC2)s1	0.6	-2	2	2	1	37
Cc1cc(C)nc(N(C#N)Cc2cccc3ccccc23)n1	2.9*	59*	5	5	0.4	-194
COC(=O)c1ccc2ccn(CC(=O)NC3CCCCC3)c2c1	0.6	26	nt	nt	0.7	44
CC(=O)N(Cc1ccco1)c1nc(C(=O)Nc2ccc(Cl)cc2)c(C)s1	nt	nt	-1	37	nt	nt
Cc1ccc2nc(SCC(=O)c3cc(C)n(C)c3C)[nH]c2c1	0.4	20	-4	-4	0.8	57*
Clc1ccc2[nH]c3c(NCC4CCCO4)ncnc3c2c1 (configuration not stated)	0.2	74*	-5	44	0.3	81*
O=C(c1cccc(Cl)c1)N1CCN(C(=O)c2ccccc2F)CC1	0.5	66*	-4	12	0.3	54*
COCCCNC(=O)CN(c1ccc(Cl)c(Cl)c1)S(C)(=O)=O	1	30	-6	1	0.7	-3
O=C(NC1CS(=O)(=O)CC1NCc1ccco1)c1ccccc1 (configuration not stated)	0.9	26	1	15	0.7	10
O=C(CSc1nnc(CNc2ccc(F)cc2)n1Cc1ccccc1)NCc1ccco1	0.5	54*	2	1	0.5	53*
C=CCSc1nc(N)c(C(=O)Nc2ccccc2OC)cc1C(=O)Nc1ccccc1	0.4	-12	-4	-11	1.1	61*
CC(NC(=O)Cc1ccsc1)c1ccc(S(N)(=O)=O)cc1 (configuration not stated)	1	-9	4	4	1.1	1
COc1ccc(S(=O)(=O)Nc2ccccc2)cc1OC	1.1	90*	nt	nt	0.1	-7
CCCC(CCC)C(=O)Nc1ccncc1	0.2	91*	2	10	0.1	79*
SMILES	CYP2C9 act	CYP2C19 inhib	Mac1 fbg enh	CD11b adhes inh	CYP2C19 activ	CYP2C9 inh
Clc1ccc(CSCCc2ccncc2)cc1	0	100*	-6	34	0	100*
O=c1c2ccccc2nc(SCc2ccccc2Cl)n1Cc1ccccc1	nt	nt	3	9	nt	nt
O=C(OCc1cnc(Cl)s1)c1ccccc1Cl	0.9	77*	nt	nt	0.2	13
Cc1ccc(-c2noc(CSc3nnnn3C3CCCCC3)n2)cc1	0.7	21	-2	23	0.8	32
CCOC(=O)c1cc([N+](=O)[O-])sc1NC(=O)c1ccc(S(=O)(=O)N2CC3(C)CC2CC(C)(C)C3)cc1 (configuration not stated)	nt	nt	-8	100	nt	nt
CN(C)CCNc1nc(-c2ccccc2)nnc1C(F)(F)F	1.1	-8	nt	nt	1.1	-6
O=C(O)CCN1C(=O)/C(=C\c2ccc(-c3nc4ccccc4s3)o2)SC1=S	0.7	-4	81	64	1	26
COC(=O)c1cc(=O)nc2sc(-c3ccc(F)cc3)nn12	1	-9	-4	-11	1.1	0
COc1ccc(C(C)=O)cc1CSCCC#N	1	8	-5	-3	0.9	3
NC(=O)CSc1nnc(-c2ccc(S(=O)(=O)N3CCOCC3)cc2)n1CC1CCCO1 (configuration not stated)	1	0	-5	32	1	5
CC1(C)Cc2cccc(OCC(=O)Nc3cccnc3)c2O1	0.8	28	-1	-2	0.7	19
C=CCSc1nnc(NC(=O)CSc2nc3ccccc3o2)s1	0.2	59*	1	7	0.4	82*
CCc1ccc(NC(=O)C(C)Oc2nnc(-c3cccs3)c(-c3cccs3)n2)cc1 (configuration not stated)	0.3	-14	5	9	1.1	68*
O=C(CCCc1ccccc1)N1CCN(c2ccc([N+](=O)[O-])cc2)CC1	0.8	6	nt	nt	0.9	17
CC(C(N)=O)N1C(=O)c2cccc3cccc1c23 (configuration not stated)	3.2*	-3	-2	-1	1	-220
Cc1cc(C)c(S(=O)(=O)c2ccccc2)c(N(C)C)n1	0.6	64*	-7	10	0.4	42
CC1(C)CC(=O)c2c(-c3cccnc3)n[nH]c2C1	1.1	13	3	-10	0.9	-6
COc1ccc(N2CCN(C(c3ccccc3OC)c3nnnn3C3CCCC3)CC2)cc1 (configuration not stated)	0.2	76*	-1	-9	0.2	77*
Cc1ccc(C)c(N2CCN(C(=O)COc3cc(=O)n(C)c4ccccc34)CC2)c1	1	17	0	6	0.8	3
O=C(CN1C(=O)CC(c2ccco2)Sc2ccccc21)Nc1ccc2c(c1)OCCO2 (configuration not stated)	0.5	88*	-8	-9	0.1	49
COc1ccc(NC(=O)CN(c2ccc(C)cc2)S(C)(=O)=O)c(OC)c1	0	78*	1	-13	0.2	98*
O=C1CCCC2=C1C(c1ccncc1)c1c(nc(SCc3ccccc3)[nH]c1=O)N2 (configuration not stated)	0.1	87*	-2	-7	0.1	90*
